# Biological target: IL7
# Assay: pooled miR-30 sensor sort-seq; sequence = guide strand
# Conditions: shRNA
# Also: reference of the scale not given here.
row,Sequence,sensor-assay potency score (higher = more potent)
1,TAAAGATTTATTTTCTTCCAAA,-1.11
2,TATCACAATCAGATGATGCTAC,0.423
3,TAGCATCACAGATATGTCTTTT,-0.445
4,TATTATTGCAACTGATACCTTA,-0.0538
5,TTGTTTGTATTCATCTTCTAGT,-0.373
6,TTCCTTATTAGCATCACAGATA,-0.731
7,TTGTAATAGTCTCTTTAGGAAA,-1.6
8,TAGGAAACACAAGTCATTCAGT,0.00202
9,TTCTAGTAATACAATATGCATT,-1.23
10,TTTTCTTCCAAACTCTTTGTTG,-0.54
11,TTTATTTTCTTCCAAACTCTTT,-0.524

# Biological target: ILDR2
# Assay: as above
# Conditions: shRNA
row,Sequence,sensor-assay potency score (higher = more potent)
1,TTGTCGGGCACTGTGACCTGAA,-0.304
2,TACAGTAATAGAGTCCGCTGTC,0.133
3,TAATACAGTAATAGAGTCCGCT,0.505
4,TAGTACAGGACCTTCATGGAGT,0.283
5,TTGAAGCTACTACTCGAACAGT,-0.815
6,TTCTCTTGCTGAGAGATTGGGC,-0.528
7,TGAACAATCGTGATCTCTCTGC,-0.125
8,TCTGCATCATGAACAATCGTGA,-0.116
9,TACTACTCGAACAGTCCTCCTG,0.188
10,TGAACTTCCACTGCACAACTGC,-0.265
11,TAGGACTTGAACTTCCACTGCA,0.867
12,TTATATCTGCCTCTCATCCTTC,-0.505

# Biological target: IMMP2L
# Assay: as above
# Conditions: shRNA
row,Sequence,sensor-assay potency score (higher = more potent)
1,TTCAAAGAAGGCTGCATCGATG,-1.29
2,TATGGTTCTGACAATATCTCCT,0.439
3,TCTACTCTTGCCACACAGGCGA,-0.683
4,ATCGATGCTCCTTCTACTCTTG,-0.658
5,TTGATGTATCTTTTCACCCACC,-0.733
6,TAATGATCTTCTGTTCTGGGTT,-0.0559
7,TTCAAAAGCACCACATCAGATG,-0.957
8,TCAAAATTCCTCACTTTCCAGT,-0.183
9,TCTTAATGATCTTCTGTTCTGG,0.00439
10,TAAATATTTCTCGCACAGCATC,-1.39
11,TTCAAGAGCAATCACTCTCTTA,-0.135
12,AATGATACAATGTCACCACGGT,0.432

# Biological target: INF2
# Assay: as above
# Conditions: shRNA
row,Sequence,sensor-assay potency score (higher = more potent)
1,TTTCAGGATGCTCTCACTCTGG,-0.623
2,TAGCTCAAACACCTGCTTCTTC,-0.118
3,TAGAGTTGTGCTCACGTGCCAC,-0.638
4,TTGAGGTTCAGGCTCTTCTTGG,-1.01
5,TTCAATCTCGTGCTTCTCGGGA,-0.3

# From the OligoGym collection
